{"source": "PubChem BioAssay AID1851", "about": "(National Center for Advancing Translational Sciences (NCATS), 2009)", "note": "Where “and” joins values, the source holds several entries; their conditions need not be identical. Equal values may be shown once. The campaign covered roughly 16,000 compounds. About 5,800 (36%) were called active. Roughly 23% stayed inconclusive and do not appear here. The call rests on the fitted dose curve; in most records, active means well fitted curve in the direction sought with a large enough effect; inconclusive means small, poorly fitted or top-dose-only effect, or effect the other way; inactive means no such curve, though single readings can be large or run the other way. Some of the results follow. On the % scale 0 is the no-effect control and ±100 the full control effect.", "data": [{"target": "Cytochrome P450 2C19 (Homo sapiens) (UniProt P33261)", "sequence (P33261 whole entry, looked up)": "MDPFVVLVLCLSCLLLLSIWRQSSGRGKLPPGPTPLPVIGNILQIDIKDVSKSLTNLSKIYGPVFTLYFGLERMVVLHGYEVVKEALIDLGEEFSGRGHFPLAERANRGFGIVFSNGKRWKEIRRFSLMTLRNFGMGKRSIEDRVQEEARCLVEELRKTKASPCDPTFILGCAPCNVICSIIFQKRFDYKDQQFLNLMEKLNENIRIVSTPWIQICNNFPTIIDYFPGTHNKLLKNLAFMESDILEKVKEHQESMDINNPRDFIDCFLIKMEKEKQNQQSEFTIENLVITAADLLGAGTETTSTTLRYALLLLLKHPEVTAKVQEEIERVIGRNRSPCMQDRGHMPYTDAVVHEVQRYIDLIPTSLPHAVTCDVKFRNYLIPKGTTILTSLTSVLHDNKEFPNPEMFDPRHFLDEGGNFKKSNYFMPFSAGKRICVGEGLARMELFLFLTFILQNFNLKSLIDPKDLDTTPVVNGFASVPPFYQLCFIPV", "assay": "Cytochrome panel assay with activity outcomes", "conditions": "recombinant CYP, pro-luciferin dealkylation, luminescence, p450-cyp2c19; series mostly up to 57.1 µM; activity, negative = inhibition: at the top concentration", "values": [{"smiles": "N[C@@H](C(=O)O)c1cc(O)ccc1Cl", "activity, negative = inhibition": "-10% (inactive)"}, {"smiles": "O=C(c1ccc2c(=O)n(CC3CCCO3)c(=S)[nH]c2c1)N1CCN(c2ccccc2)CC1", "note": "(stereo not drawn)", "AC50": "11.2 µM (active)"}, {"smiles": "N#CC(c1ccc(Cl)cc1)c1nc2ccccc2nc1C(F)(F)F", "note": "(stereo not drawn)", "AC50": "0.562 µM (active)"}, {"smiles": "CCOC(=O)CSc1nc(-c2ccccc2)nc2ccccc12", "AC50": "4.47 µM (active)"}, {"smiles": "CC(C)NC1(C(N)=O)CCN(Cc2ccccc2)CC1", "activity, negative = inhibition": "-1.03% [at 11.4 µM] (inactive)"}, {"smiles": "COc1cccc([C@H]2Oc3ccc(OC)cc3/C(=N\\O[C@@H]3O[C@H](COC(C)=O)[C@H](OC(C)=O)[C@H](OC(C)=O)[C@H]3OC(C)=O)[C@@H]2O)c1", "activity, negative = inhibition": "14.8% [at 11.4 µM] (inactive)"}, {"smiles": "COc1cccc(/C(O)=C2/C(=O)C(=O)N(Cc3cccnc3)C2c2ccco2)c1", "note": "(stereo not drawn)", "AC50": "14.1 µM (active)"}, {"smiles": "CC1(C)O[C@@H]2C[C@H]3[C@H]4C[C@H](F)C5=CC(=O)CC[C@]5(C)[C@@H]4[C@H](O)C[C@]3(C)[C@]2(C(=O)CO)O1", "activity, negative = inhibition": "18.6% [at 25.6 µM] (inactive)"}, {"smiles": "CN(C(=O)C(Cl)Cl)c1ccc(OC(=O)c2ccco2)cc1", "activity, negative = inhibition": "-12.6% [at 25.6 µM] (inactive)"}, {"smiles": "COc1ccc(CNc2cc(-c3ccccc3Cl)ncn2)c(OC)c1", "AC50": "2 µM (active)"}, {"smiles": "c1ccc(SCc2nc3ccccc3[nH]2)cc1", "AC50": "1.41 µM (active)"}, {"smiles": "O=C(O)c1ccccc1NCn1c(=S)sc2ccccc21", "activity, negative = inhibition": "-40.3% [at 11.4 µM] (inactive)"}, {"smiles": "CN(C)c1ccc(-c2noc(C3CCN(S(=O)(=O)c4cccc(C(=O)O)c4)CC3)n2)cc1", "activity, negative = inhibition": "-27.6% (inactive)"}, {"smiles": "O=C(CN1CCN(Cc2ccccc2)CC1)N1CCCc2c1c(=O)oc1ccc(O)cc21", "AC50": "3.55 µM (active)"}, {"smiles": "COC(=O)c1c(NC(=O)c2ccco2)sc2c1CCC2", "AC50": "4.47 µM (active)"}, {"smiles": "CCc1c(O)c2c(c(O)c1C(C)=O)C(=O)c1c(cc(O)c(C(=O)O)c1C(=O)O)C2=O", "activity, negative = inhibition": "-9.38% [at 11.4 µM] (inactive)"}, {"smiles": "O=C1C(Cc2ccccc2)NC(=S)N1c1ccccc1", "note": "(stereo not drawn)", "AC50": "3.16 µM (active)"}, {"smiles": "CCN(CC)C(=O)CSc1nnc(-c2ccco2)n1N", "activity, negative = inhibition": "-20.6% (inactive)"}, {"smiles": "Cn1c(=O)[nH]c(=O)c2c1nc(CN1CCOCC1)n2Cc1ccccc1", "activity, negative = inhibition": "-14.7% (inactive)"}, {"smiles": "CCOC(=O)N1CCN(c2nc(-c3ccco3)cc(C(F)(F)F)n2)CC1", "AC50": "4.47 µM (active)"}, {"smiles": "C=CCc1cccc(C2Nc3ccccc3C(=O)N2O)c1O", "note": "(stereo not drawn)", "AC50": "1.58 µM (active)"}, {"smiles": "CCn1c(COc2ccc(C)cc2)nnc1SCc1ccc(C#N)cc1", "AC50": "15.8 µM (active)"}, {"smiles": "COc1ccc(COC(=O)N/N=C2/C[C@@H](O)[C@@H](O)[C@@H]3[C@@H]4C(=O)N(C(C)(C)C)C(=O)[C@H]4CC[C@@H]23)cc1", "activity, negative = inhibition": "1.08% [at 11.4 µM] (inactive)"}, {"smiles": "O=c1c(-c2ccccc2)nc2cnc(N3CCOCC3)nc2n1Cc1cccs1", "activity, negative = inhibition": "-32.2% (inactive)"}, {"smiles": "CC1=CC(C)(C)NC(=S)N1c1cccc(C)c1", "AC50": "3.98 µM (active)"}, {"smiles": "FC(F)(F)c1nc2ccccc2nc1N/N=C/c1ccc(Cl)cc1", "AC50": "3.55 µM (active)"}, {"smiles": "O=C(O)c1c[nH]c2c(ccc3[nH]cc(C(=O)O)c(=O)c32)c1=O", "activity, negative = inhibition": "-8.42% [at 11.4 µM] (inactive)"}, {"smiles": "O=C(c1cnc(N2CCN(c3ncccn3)CC2)c2ccccc12)N1CCN(c2ncccn2)CC1", "AC50": "10 µM (active)"}, {"smiles": "O=[N+]([O-])c1nccn1C[C@H](O)CN1CCCCC1", "activity, negative = inhibition": "22.6% [at 11.4 µM] (inactive)"}, {"smiles": "COc1ccc(CNc2nc3nc4c(c(=O)n3[nH]2)CCC4)cc1", "activity, negative = inhibition": "-14.3% (inactive)"}, {"smiles": "CCCCOc1ccc(C(=O)CCN2CCCCC2)cc1", "activity, negative = inhibition": "-38.9% [at 25.6 µM] (inactive)"}, {"smiles": "CC(=O)CSc1nnc(Cc2ccc([N+](=O)[O-])cc2)o1", "AC50": "7.08 µM (active)"}, {"smiles": "COc1ccccc1NC(=O)CC1COc2ccccc2O1", "note": "(stereo not drawn)", "AC50": "7.08 µM (active)"}, {"smiles": "CC(C)CN1CCCC2(CCN(C(=O)c3csnn3)CC2)C1", "activity, negative = inhibition": "-12.1% (inactive)"}, {"smiles": "N#Cc1c[nH]n2c(=O)c3c(nc12)CCCC3", "activity, negative = inhibition": "-4.58% (inactive)"}, {"smiles": "Cn1c(=O)[nH]c(=O)c2c1nc(NCCCO)n2CCCc1ccccc1", "activity, negative = inhibition": "-38.3% (inactive)"}, {"smiles": "COc1cccc(Cn2c(NCc3cccnc3)nc3c2c(=O)n(C)c(=O)n3C)c1", "AC50": "17.8 µM (active)"}, {"smiles": "CC(=O)OC[C@@H]1O[C@H](CCO/N=C(\\C)CCN2CCc3nc(-c4ccccc4)c(-c4ccccc4)cc3C2)C=C[C@@H]1OC(C)=O", "activity, negative = inhibition": "-28.2% [at 11.4 µM] (inactive)"}, {"smiles": "O=S(=O)(c1ccccc1)N1CCC2(CCN(Cc3nccs3)CC2)CC1", "activity, negative = inhibition": "-13.1% (inactive)"}, {"smiles": "O=C(NC1CCCc2ccccc21)c1ccc(=O)[nH]c1", "note": "(stereo not drawn)", "activity, negative = inhibition": "-15.8% (inactive)"}, {"smiles": "Cn1cc(-c2nc3cncnc3n(C3CC3)c2=O)c2ccccc21", "activity, negative = inhibition": "-6.89% (inactive)"}, {"smiles": "CNc1nc(C)cc(C)c1S(=O)(=O)c1ccc(Cl)cc1", "AC50": "0.708 µM (active)"}, {"smiles": "Nc1ccccc1C#Cc1ccccc1", "AC50": "10 µM (active) and 5.01 µM (active)"}, {"smiles": "CCNc1ncc2nc(-c3ccc(OC)cc3)c(=O)n(Cc3ccc(F)cc3)c2n1", "activity, negative = inhibition": "5.68% (inactive)"}, {"smiles": "O=C(O)CN1CCN(Cc2ccccc2)C1=O", "AC50": "6.31 µM (active)"}, {"smiles": "CCc1cccc2c(-c3ccccc3)c3c(nc12)OCC3", "AC50": "7.94 µM (active)"}, {"smiles": "O=c1oc2cc(Oc3ccc(C(F)(F)F)cc3[N+](=O)[O-])ccc2c2c1CCCC2", "activity, negative = inhibition": "-6.74% (inactive)"}, {"smiles": "O=S(=O)(c1cccc2nsnc12)N1CCCC1", "AC50": "0.891 µM (active)"}, {"smiles": "COc1ccccc1CN1CC[C@@]2(CCCN(C(=O)c3c(C)noc3C)C2)C1", "activity, negative = inhibition": "-31.8% (inactive)"}, {"smiles": "CCOC(=O)/C(C#N)=C1/SC(CC)C(=O)N1c1ccc(Br)cc1", "note": "(stereo not drawn)", "AC50": "1.58 µM (active)"}, {"smiles": "CCOC(=O)/C(C#N)=C1/C=CN(C)C=N1", "activity, negative = inhibition": "10.6% (inactive)"}, {"smiles": "Cn1c(=O)c2[nH]c(SCc3ccccn3)nc2n(C)c1=S", "activity, negative = inhibition": "29.1% [at 11.4 µM] (inactive)"}, {"smiles": "CC(C)OCCCn1c(=S)[nH]c2ncccc2c1=O", "AC50": "14.1 µM (active)"}, {"smiles": "COCCNC(=O)COC(=O)/C=C/c1cnc2ccccc2n1", "AC50": "22.4 µM (active)"}, {"smiles": "CC(C)(C)CC(C)(C)c1cc(O)c(O)c(CN2CCCCC2)c1", "activity, negative = inhibition": "-5.03% [at 11.4 µM] (inactive)"}, {"smiles": "O=C1C=C(Nc2ccc(Cl)cc2)CC(c2ccc(Cl)cc2)C1", "note": "(stereo not drawn)", "AC50": "1.58 µM (active)"}, {"smiles": "Cn1c(/C=C/c2ccc([N+](=O)[O-])o2)nc2ccccc2c1=O", "AC50": "14.1 µM (active)"}, {"smiles": "O=C1O[C@H](CN2CCOCC2)CN1/N=C\\c1ccc([N+](=O)[O-])o1", "activity, negative = inhibition": "8.96% [at 25.6 µM] (inactive)"}]}]}
